# According to the supplement of paper PMC6992640:
# Counter-ions that a name gives are not always drawn. ± gives the standard deviation of the averaged measurements.
# What was measured:
# Experiment in all cases: cell viability (% of vehicle); higher = less cytotoxic
# Settings in all cases: 10 µM; 72 h
# HCI01 = test system: HCI01 (cells of a triple-negative basal-like breast cancer xenograft)
# HCI03 = test system: HCI03 (cells of an ER-positive luminal breast cancer xenograft)
# HCI09 = test system: HCI09 (cells of a triple-negative luminal androgen receptor type breast cancer xenograft)
# HCI11 = test system: HCI11 (cells of an ER-positive luminal breast cancer xenograft)
# HCI13 = test system: HCI13 (cells of an ER-positive luminal breast cancer xenograft)
# HCI16 = test system: HCI16 (cells of a triple-negative basal-like breast cancer xenograft)
# UCD52 = test system: UCD52 (cells of a triple-negative basal-like breast cancer xenograft)
# WHIM2 = test system: WHIM2 (cells of a triple-negative basal-like breast cancer xenograft)
# WHIM30 = test system: WHIM30 (cells of a triple-negative basal-like breast cancer xenograft)
# 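Further: PDX cells carrying CMV promoter-driven luciferase, viability read as total photon flux per second by IVIS imaging following D-luciferin, vehicle control 0.1% DMSO.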
SMILES,cell viability (HCI01),cell viability (HCI03),cell viability (HCI09),cell viability (HCI11),cell viability (HCI13),cell viability (HCI16),cell viability (UCD52),cell viability (WHIM2),cell viability (WHIM30)
COc1ccc(C2CNC(=O)C2)cc1OC1CCCC1 (stereo not drawn) [S- (+)-Rolipram],144 ± 9,152,94.4 ± 32,121,144 ± 31,136,99.5 ± 11,117.8 ± 0.47,134 ± 9.9
Cl.O=S(=O)(c1cccc2cnccc12)N1CCCNCC1 [Fasudil (HA-1077) HCl],81.6 ± 18,93.4,69.3 ± 9.2,76.2,79.6 ± 5.5,122,60.4 ± 9.9,87.3 ± 2.9,92.1 ± 12
CO/N=C(\C(=O)N[C@@H]1C(=O)N2C(C(=O)O)=C(CSc3nc(=O)c(O)nn3C)CS[C@H]12)c1csc(N)n1 [Ceftriaxone Sodium Trihydrate],148 ± 45,111,98.6 ± 26,101,77.6 ± 1.9,125,106 ± 1.4,130 ± 13,109 ± 2.1
CN1CCC(=C2c3ccccc3CCn3c(C=O)cnc32)CC1 [Alcaftadine],94.1 ± 31,117,94.3 ± 18,86.9,120 ± 20,124,92.4 ± 10,97.9 ± 3.4,114 ± 6.9
Nc1nc(F)nc2c1ncn2C1OC(CO)C(O)C1O (stereo not given) [Fludarabine],131 ± 27,134,103 ± 10,116,165 ± 10,171,105 ± 4,106 ± 2,121 ± 8.2
C[N+]1(C)C2CCC1CC(OC(=O)C(O)c1ccccc1)C2.[Br-] (stereo not given) [Homatropine Methylbromide],96.2 ± 1.2,97.6,89.8 ± 18,85.9,105 ± 5,114,104 ± 1.8,112 ± 8,50.8 ± 2.7
N.N.[Cl][Pt+2][Cl] [Cisplatin],114 ± 0.99,124,64 ± 66,119,66.6 ± 27,117,99.9 ± 11,117 ± 18,133 ± 14
NC(=O)NN=Cc1ccc([N+](=O)[O-])o1 [Nitrofurazone],125 ± 3.8,149,38.5 ± 15,92.3,159 ± 12,148,137 ± 15,105 ± 7.4,118 ± 18
CC(COc1ccccc1)N(CCCl)Cc1ccccc1.Cl (stereo not given) [Phenoxybenzamine HCl],122 ± 3.3,131,133 ± 28,114,150 ± 8.9,195,104.7 ± 0.72,93.9 ± 10,191 ± 9.4
Cl.Nc1ncnc2nc[nH]c12 [Adenine HCl],124 ± 9.7,126,112 ± 4.7,117,87.7 ± 10,147,165 ± 5.9,106 ± 4.3,101 ± 7.6
COC(=O)C1C2CC3c4[nH]c5cc(OC)ccc5c4CCN3CC2CC(OC(=O)c2cc(OC)c(OC)c(OC)c2)C1OC.Cl (stereo not given) [Reserpine hydrochloride],109 ± 8.9,114,66.7 ± 3.4,97.6,124 ± 17,87.9,79.9 ± 1.5,92.6 ± 19,78.4 ± 6.3
Clc1ccc2c(c1)C(N1CCNCC1)=Nc1ccccc1O2 [Amoxapine],96.5 ± 15,104,87.5 ± 8.7,85,88 ± 2.5,94.9,100 ± 40,91.7 ± 7.3,197 ± 18
COc1cc(C=CC(=O)N2CCN(CC(=O)N3CCCC3)CC2)cc(OC)c1OC.O=C(O)C=CC(=O)O [Cinepazide maleate],90.6 ± 5.7,130,94.4 ± 8.9,94.4,81.9 ± 12,106,121 ± 8.9,111 ± 17,102 ± 8.3
"Cc1c(C(=O)Nc2ccc(N3CC(C)OC(C)C3)nc2)cccc1-c1ccc(OC(F)(F)F)cc1 (stereo not given) [LDE225 (NVP-LDE225,Erismodegib)]",98.3 ± 17,119,66.8 ± 2.4,80.7,69.7 ± 4.5,94.8,80.8 ± 1.8,97.5 ± 14,86.1 ± 7.6
Cn1cnc([N+](=O)[O-])c1Sc1ncnc2nc[nH]c12 [Azathioprine],98.2 ± 32,119,106 ± 26,87,65 ± 8.7,151,129 ± 18,71.1 ± 10,110 ± 8.8
CCN(CCO)CCCC(C)Nc1ccnc2cc(Cl)ccc12.O=S(=O)(O)O (stereo not given) [Hydroxychloroquine Sulfate],71.8 ± 4.6,96.6,72.2 ± 1.6,81.8,84.4 ± 8.1,86.5,71.4 ± 3.8,70.8 ± 2.9,101.7 ± 0.69
CC12CCC3=C4CCC(=O)C=C4CCC3C1CCC2(O)CC#N (stereo not given) [Dienogest],178 ± 40,124,94.3 ± 2.7,82.2,170 ± 3.3,164,92.3 ± 3.2,105 ± 6.8,139 ± 9
CNC(=O)c1ccc(N2C(=S)N(c3ccc(C#N)c(C(F)(F)F)c3)C(=O)C2(C)C)cc1F [MDV3100 (Enzalutamide)],115 ± 11,138,104.5 ± 0.14,96.1,94.3 ± 22,107,117 ± 6,97.9 ± 3.6,157 ± 1.9
COc1ccc(-c2ccc3cc(C(=O)O)ccc3c2)cc1C12CC3CC(CC(C3)C1)C2 [Adapalene],119 ± 6.1,81.4,92.2 ± 40,95.5,139 ± 23,82.7,179 ± 28,83.8 ± 12,114 ± 18
O=C1CCC(C(=O)N2CSCC2C(=O)O)N1 (stereo not given) [Pidotimod],93.1 ± 30,137,96.2 ± 5.1,96.7,132 ± 3.4,108,98.5 ± 9.8,90 ± 22,122 ± 2.3

SMILES,cell viability (HCI01),cell viability (HCI03),cell viability (HCI09),cell viability (HCI11),cell viability (HCI13),cell viability (HCI16),cell viability (UCD52),cell viability (WHIM2),cell viability (WHIM30)
CC(=O)OCC[N+](C)(C)C.[Cl-] [Acetylcholine Chloride],104 ± 23,85.8,95.1 ± 7.5,87.1,101 ± 9.6,97.8,69.3 ± 1.8,96.7 ± 6.8,107 ± 21
CCCC(CCC)C(=O)[O-].[Na+] [Valproic acid sodium salt (Sodium valproate)],190 ± 54,154,92 ± 18,140,111 ± 14,159,158 ± 42,105 ± 18,192 ± 10
Br.Br.Br.Br.Br.Cc1cc(N2CCN(C3CNC(C(=O)N4CCSC4)C3)CC2)n(-c2ccccc2)n1.Cc1cc(N2CCN(C3CNC(C(=O)N4CCSC4)C3)CC2)n(-c2ccccc2)n1 (stereo not given) [Teneligliptin hydrobromide],111 ± 3.1,95.2,82.5 ± 13,71.5,79.96 ± 0.58,88.2,82 ± 1.3,99 ± 20,88.4 ± 3.9
C#CCNC1CCc2ccccc21.CS(=O)(=O)O (stereo not given) [Rasagiline Mesylate],157 ± 6,117,117 ± 8.5,127,126 ± 4.8,141,107 ± 8.4,114 ± 6.4,139 ± 16
OCCOCCN1CCN(C2=Nc3ccccc3Sc3ccccc32)CC1 [Quetiapine],122 ± 13,109,94.9 ± 23,94.1,116 ± 8.1,94.1,101 ± 4,104 ± 5.5,131 ± 13
Cc1nnc(C(=O)NC(C)(C)c2nc(C(=O)NCc3ccc(F)cc3)c(O)c(=O)n2C)o1 [Raltegravir (MK-0518)],126 ± 2,134,97 ± 18,116,93.4 ± 11,118,119 ± 20,116 ± 15,136 ± 7.5
C[N+](C)(C)CC(=O)[O-] [Betaine],107 ± 33,140,103 ± 12,90.7,140 ± 1.5,116,106 ± 5.9,99.7 ± 16,90 ± 12
O=C(C1CCCCC1)N1CC(=O)N2CCc3ccccc3C2C1 (stereo not given) [Praziquantel],99.2 ± 15,132,94.6 ± 5.6,93.1,134 ± 17,112,96.7 ± 4.2,94 ± 20,114 ± 7.9
CC1(C)OC2COC3(COS(N)(=O)=O)OC(C)(C)OC3C2O1 (stereo not given) [Topiramate],103 ± 19,128,95.2 ± 20,138,133 ± 1.9,115,78.8 ± 6.2,105 ± 16,110 ± 5.4
Cc1ccccc1C(=O)Nc1ccc(C(=O)N2CCCC(O)c3cc(Cl)ccc32)c(C)c1 (stereo not given) [Tolvaptan],97.7 ± 38,138,80.4 ± 7.1,85.9,101 ± 5,159,89 ± 4.9,92.5 ± 19,157 ± 8.1
O=C(NCC1CN(c2ccc(N3CCOCC3=O)cc2)C(=O)O1)c1ccc(Cl)s1 (stereo not given) [Rivaroxaban],114 ± 11,119,89.9 ± 3.4,105,130 ± 15,94.8,85.2 ± 13,109 ± 9,117 ± 15
CC(C(=O)O)c1ccc2c(c1)Cc1cccnc1O2 (stereo not given) [Pranoprofen],113 ± 13,128,93.6 ± 16,78.6,123 ± 16,125,98.8 ± 19,110 ± 3.3,111 ± 22
CC(=O)O[C@H]1Cc2ccccc2N(C(N)=O)c2ccccc21 [Eslicarbazepine acetate],102 ± 12,116,111 ± 6.7,85.7,102 ± 11,106,95.5 ± 1.3,102 ± 27,94.1 ± 16
COC(=O)C=CC(=O)OC [Dimethyl Fumarate],126 ± 22,129,104 ± 5.7,95.4,70.4 ± 15,113,94.6 ± 3.6,134 ± 30,128 ± 18
N#CC(=C1SCC(c2ccc(Cl)cc2Cl)S1)n1ccnc1 (stereo not given) [Luliconazole],131 ± 29,108,73.3 ± 15,90.6,70.2 ± 5.6,72.4,88.5 ± 4.3,97.1 ± 3.4,130 ± 7.6
C1CNCCN1.C[C@@]12CC[C@H]3c4ccc(OS(=O)(=O)O)cc4CC[C@H]3[C@H]1CCC2=O [Estropipate],89.8 ± 7.5,173,81.6 ± 11,95.3,159 ± 20,104,104.03 ± 0.037,91.3 ± 27,98.27 ± 0.36
CC(Cc1cc2c(c(C(N)=O)c1)N(CCCO)CC2)NCCOc1ccccc1OCC(F)(F)F (stereo not given) [Silodosin],103 ± 7.4,99.5,106 ± 39,127,96.6 ± 16,117,82.5 ± 14,98 ± 21,94.2 ± 6.5
COC(=O)NC(C(=O)NC(Cc1ccccc1)C(O)CN(Cc1ccc(-c2ccccn2)cc1)NC(=O)C(NC(=O)OC)C(C)(C)C)C(C)(C)C.O=S(=O)(O)O (stereo not given),134 ± 8.2,135,74.8 ± 2.8,140,100 ± 5.6,138,113 ± 14,90 ± 6.2,148 ± 31
Cl.O=C(O)C=Cc1ccc(Cn2ccnc2)cc1 [Ozagrel HCl],72.6 ± 40,135,100 ± 10,99.5,126 ± 10,122,87.7 ± 1.4,93.3 ± 30,140 ± 2.3
C[N+](C)(C)CC(O)CC(=O)O.[Cl-] (racemic) [DL-Carnitine HCl],111 ± 35,112,120 ± 37,101,113 ± 5.4,147,102 ± 13,114 ± 25,132 ± 11
